# Source: PubChem BioAssay AID1626 (SRMLSC, 2009)
# Among all 220,000 compounds or so, about 2,000 (0.91%) were called active. Not shown: some 2% with an inconclusive outcome. No stated cut-off is given here; in the data, inconclusive means inhibition above about 80% without an active follow-up result; inactive means below that; test concentration not stated here. The list is a sample of the results. Measured potencies and affinities stand elsewhere.
# Experiment: M. tuberculosis H37Rv growth inhibitors, H37Rv strain (AID 1626);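 further: bacteria incubated seven days before Alamar blue readout; 0% = bacteria only wells and 100% = bacteria with antibiotic wells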
# Details: active compounds read high, concentration not given here
row,Compound,inhibition
1,CC(C)CN1CCN(Cc2ccc(Oc3ncccn3)cc2)CC1CCO (stereo unspecified),-12.7% (inactive)
2,Cc1ccccc1NC(=O)c1ccc([N+](=O)[O-])o1,-5.26% (inactive)
3,Cc1cccc(NC(=O)COC(=O)c2ccc([N+](=O)[O-])o2)c1C,-1.87% (inactive)
4,Cc1ccc(CNC(=O)c2ccc(Br)o2)cc1,6.85% (inactive)
5,O=C(Nc1cccc(NC(=O)c2cccs2)c1)c1ccco1,-1.16% (inactive)
6,O=C(Nc1ccc2oc(-c3cccnc3)nc2c1)c1ccc(Br)o1,-4.68% (inactive)
7,COc1cc(NC(=O)c2ccc([N+](=O)[O-])o2)ccc1NC(=O)c1cccs1,11.9% (inactive)
8,O=C(NCc1cccnc1)c1ccc([N+](=O)[O-])o1,9.87% (inactive)
9,O=C(Nc1ccc2oc(-c3cccnc3)nc2c1)c1ccco1,-0.84% (inactive)
10,O=C(NCCCN1CCOCC1)C(C(=O)NCCCN1CCOCC1)c1ncc(C(F)(F)F)cc1Cl,-6.54% (inactive)
11,O=C1CC(C(=O)O)S/C(=N\N=C\c2ccc(Br)cc2)N1 (stereo unspecified),-6.35% (inactive)
12,COc1cccc(OC)c1C(=O)NNC(=O)c1ccc(F)cc1,-2.49% (inactive)
13,COc1ccccc1CN1C[C@@H]2C[C@@H](c3cccc(C)c3)N3CCC[C@@]23C1=O,4.89% (inactive)
14,CCN(CC)S(=O)(=O)c1ccc(N/N=C(\C)c2ccc3c(c2)OCO3)c([N+](=O)[O-])c1,2.18% (inactive)
15,NC(=O)N/N=C/c1coc2ccc(O)cc2c1=O,-3.42% (inactive)
16,O=C(Nc1ncccn1)c1ccc([N+](=O)[O-])o1,0.82% (inactive)
17,Cc1cc(C)nc(NC(=O)c2ccc([N+](=O)[O-])o2)n1,-5.31% (inactive)
18,NS(=O)(=O)c1ccc(O)c(NC(=O)c2ccc([N+](=O)[O-])o2)c1,-1.93% (inactive)
19,Cc1ccnc(NC(=O)c2ccc([N+](=O)[O-])o2)c1,5.02% (inactive)
20,Cc1cccc(NC(=O)c2ccc([N+](=O)[O-])o2)n1,3.18% (inactive)
21,Cc1cccnc1NC(=O)c1ccc([N+](=O)[O-])o1,2.32% (inactive)
22,C=CCNC(=O)c1ccc2c(c1)S(=O)(=O)c1ccccc1C2=O,-9.32% (inactive)
23,COc1cc(C(=O)N2CCN(c3ccccc3)CC2)c([N+](=O)[O-])cc1OC,3.88% (inactive)
24,CN(C)c1ccc(CC(=O)c2nc3ccccc3s2)cc1,-5.99% (inactive)
25,CCCSc1nnc(NC(=O)Nc2ccc(F)cc2)s1,17% (inactive)
26,O=C(NCC1CCCN(Cc2cccc(C(F)(F)F)c2)C1)c1ccc(F)cc1 (stereo unspecified),-2.43% (inactive)
